Results reported in PubChem BioAssay.
The source made the active and inactive calls.

Key:
[1] = biological target: NADPH oxidase 4 (Homo sapiens) (UniProt Q9NPH5); experiment: NOX4-dependent H2O2 signal modulators, primary screen, NOX inhibitor project, cell-based, HEK293-NOX4, tetracycline-induced, Amplex Red fluorescence (AID 1160); conditions: 45 min, higher = more signal, called active from +8 up or from −8 down
[2] = biological target: NADPH oxidase 5 (Homo sapiens) (UniProt Q96PH1); experiment: NOX5-dependent H2O2 signal modulators, primary screen, NOX inhibitor project, cell-based, HEK293-NOX5, Amplex Red fluorescence (AID 1161); conditions: HEK293-NOX5, ionomycin, 45 min, higher = more signal
[3] = A549 cell viability effects, profiling panel, calcein-AM fluorescence, 48 h, basal (AID 1162); conditions: higher = more signal; note: test concentration not given here
[4] = adipocyte viability effects, profiling panel, cell-based, 3T3-L1 adipocytes, calcein-AM fluorescence, 48 h, basal (AID 1163); conditions: 3T3-L1 adipocytes viability, higher = more signal; note: test concentration not given here
[5] = HepG2 cell viability effects, profiling panel, calcein-AM fluorescence, 48 h, basal (AID 1164); conditions: higher = more signal; note: test concentration not given here
[6] = MM1S cell viability effects, profiling panel, calcein-AM fluorescence, 48 h, basal (AID 1165); conditions: higher = more signal;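 note: viability of MM1S multiple myeloma cells under basal unstimulated conditions; test concentration not given here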
[7] = basal RPMI8226 viability, no added stimulus, profiling panel, cell-based, calcein-AM fluorescence, 48 h, PK04 Diversity Set (AID 1166); conditions: RPMI8226 myeloma viability, higher = more signal;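 note: cells grown under basal conditions without added stimulus; test concentration not given here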
[8] = basal HepG2 mitochondrial membrane potential changes, profiling panel, cell-based, JC-1 fluorescence, 24 h, 100 nL compound (AID 1167); conditions: higher = more signal; note: test concentration not given here
[9] = basal 3T3-L1 adipocyte mitochondrial potential changes, profiling panel, cell-based, JC-1 fluorescence, 3T3-L1 adipocytes, 24 h, 100 nL compound (AID 1168); conditions: JC-1 mitochondrial fluorescence, higher = more signal, called active from +8 up or from −8 down; note: test concentration not given here
[10] = basal RPMI8226 mitochondrial membrane potential changes, profiling panel, cell-based, JC-1 fluorescence, 24 h, 100 nL compound (AID 1169); conditions: RPMI8226 myeloma, JC-1 mitochondrial potential fluorescence, higher = more signal; note: test concentration not given here
[11] = basal MM1S mitochondrial membrane potential changes, profiling panel, cell-based, JC-1 fluorescence, 24 h, 100 nL compound (AID 1170); conditions: higher = more signal; note: test concentration not given here
[12] = A549 lung cancer cell viability effects, profiling panel, resazurin fluorescence, 24 h, PK04 Diversity Set (AID 1171); conditions: higher = more signal, called active from +8 up or from −8 down; note: test concentration not given here
[13] = HepG2 liver cancer cell viability effects, profiling panel, resazurin fluorescence, 24 h, PK04 Diversity Set (AID 1172); conditions: higher = more signal; note: test concentration not given here
[14] = basal S. cerevisiae growth modulation, no modifier, primary screen, OD600, strain BY4716, 24 h, basal condition (AID 1173); conditions: OD600, 24 h, higher = more signal, called active from +8 up or from −8 down
[15] = MM1S myeloma cell viability, profiling panel, resazurin fluorescence, basal, 24 h, PK04 Diversity Set (AID 1174); conditions: higher = more signal, called active from +8 up or from −8 down;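 note: MM1S multiple myeloma cell line; test concentration not given here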
[16] = biological target: Dihydroorotate dehydrogenase (quinone), mitochondrial (Plasmodium falciparum (isolate 3D7)) (UniProt Q08210); experiment: PfDHODH enzyme inhibitors, primary screen, biochemical, C-terminal His tag, absorbance 600 nm (AID 1175); conditions: DCIP absorbance 600 nm, higher = more signal, called active from +8 up or from −8 down;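 note: recombinant parasite enzyme with a five histidine tag at its C terminus; test concentration not given here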
[17] = S. cerevisiae RM11-1a growth modifiers, primary screen, strain RM11-1a, OD600, basal, 24 h (AID 1177); conditions: OD600, 24 h, higher = more signal, called active from +8 up or from −8 down;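 note: cultures grown under basal conditions with no added stressor; test concentration not given here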
[18] = E. coli acrAB mutant growth effects, primary screen, E. coli filamentation inducers, strain DRC39, OD650, 24 h (AID 1178); conditions: higher = more signal, called active from +8 up or from −8 down;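 note: growth measured as culture turbidity by optical density at 650 nm; test concentration not given here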
[19] = E. coli acrAB mutant growth effects, primary screen, E. coli filamentation inducers, strain DRC39, OD650, 48 h (AID 1179);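 note: screen aims at cell division blockers that make cells filament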; conditions: E. coli DRC39 delta-acrAB growth, higher = more signal, called active from +8 up or from −8 down
[20] = RPMI8226 myeloma cell viability, profiling panel, resazurin fluorescence, basal, 24 h, PK04 Diversity Set (AID 1180); conditions: higher = more signal;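 note: RPMI8826 multiple myeloma cell line at 5000 cells per well; test concentration not given here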

Sequence of Dihydroorotate dehydrogenase (quinone), mitochondrial (Plasmodium falciparum (isolate 3D7)) (Q08210 whole entry, looked up): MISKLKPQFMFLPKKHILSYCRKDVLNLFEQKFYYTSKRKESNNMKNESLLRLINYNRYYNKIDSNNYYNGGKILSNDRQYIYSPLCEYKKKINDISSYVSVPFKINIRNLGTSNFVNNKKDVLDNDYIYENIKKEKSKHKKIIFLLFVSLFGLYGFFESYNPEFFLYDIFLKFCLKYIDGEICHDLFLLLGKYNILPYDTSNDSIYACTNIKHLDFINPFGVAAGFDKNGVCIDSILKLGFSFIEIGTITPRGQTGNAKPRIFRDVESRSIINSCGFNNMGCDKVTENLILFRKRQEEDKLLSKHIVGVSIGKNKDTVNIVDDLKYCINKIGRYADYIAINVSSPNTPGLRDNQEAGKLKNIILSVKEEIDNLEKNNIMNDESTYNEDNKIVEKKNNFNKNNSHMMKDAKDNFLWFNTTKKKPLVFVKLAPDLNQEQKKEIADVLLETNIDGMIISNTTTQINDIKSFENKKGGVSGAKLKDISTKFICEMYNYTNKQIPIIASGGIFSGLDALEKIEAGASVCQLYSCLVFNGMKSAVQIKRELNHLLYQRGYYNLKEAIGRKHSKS
Sequence of NADPH oxidase 5 (Homo sapiens) (Q96PH1 whole entry, looked up): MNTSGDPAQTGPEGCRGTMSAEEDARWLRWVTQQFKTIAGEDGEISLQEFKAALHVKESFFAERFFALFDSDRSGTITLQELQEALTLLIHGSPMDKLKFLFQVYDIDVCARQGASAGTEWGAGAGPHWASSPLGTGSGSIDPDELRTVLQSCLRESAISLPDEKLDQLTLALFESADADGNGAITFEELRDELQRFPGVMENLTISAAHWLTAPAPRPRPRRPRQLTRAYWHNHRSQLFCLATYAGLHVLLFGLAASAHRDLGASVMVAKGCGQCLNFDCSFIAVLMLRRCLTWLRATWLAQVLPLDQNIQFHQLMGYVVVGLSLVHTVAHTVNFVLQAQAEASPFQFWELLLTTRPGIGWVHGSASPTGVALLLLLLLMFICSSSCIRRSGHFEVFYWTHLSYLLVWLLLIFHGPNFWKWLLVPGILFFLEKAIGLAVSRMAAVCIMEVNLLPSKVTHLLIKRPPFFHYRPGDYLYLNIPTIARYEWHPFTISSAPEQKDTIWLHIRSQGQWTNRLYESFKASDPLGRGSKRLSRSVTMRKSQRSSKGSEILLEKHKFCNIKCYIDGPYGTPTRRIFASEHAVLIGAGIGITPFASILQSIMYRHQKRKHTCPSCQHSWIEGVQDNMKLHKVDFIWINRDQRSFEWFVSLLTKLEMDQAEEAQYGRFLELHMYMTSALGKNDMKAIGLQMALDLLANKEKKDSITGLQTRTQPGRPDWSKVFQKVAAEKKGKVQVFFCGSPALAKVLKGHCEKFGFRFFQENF
Sequence of NADPH oxidase 4 (Homo sapiens) (Q9NPH5 whole entry, looked up): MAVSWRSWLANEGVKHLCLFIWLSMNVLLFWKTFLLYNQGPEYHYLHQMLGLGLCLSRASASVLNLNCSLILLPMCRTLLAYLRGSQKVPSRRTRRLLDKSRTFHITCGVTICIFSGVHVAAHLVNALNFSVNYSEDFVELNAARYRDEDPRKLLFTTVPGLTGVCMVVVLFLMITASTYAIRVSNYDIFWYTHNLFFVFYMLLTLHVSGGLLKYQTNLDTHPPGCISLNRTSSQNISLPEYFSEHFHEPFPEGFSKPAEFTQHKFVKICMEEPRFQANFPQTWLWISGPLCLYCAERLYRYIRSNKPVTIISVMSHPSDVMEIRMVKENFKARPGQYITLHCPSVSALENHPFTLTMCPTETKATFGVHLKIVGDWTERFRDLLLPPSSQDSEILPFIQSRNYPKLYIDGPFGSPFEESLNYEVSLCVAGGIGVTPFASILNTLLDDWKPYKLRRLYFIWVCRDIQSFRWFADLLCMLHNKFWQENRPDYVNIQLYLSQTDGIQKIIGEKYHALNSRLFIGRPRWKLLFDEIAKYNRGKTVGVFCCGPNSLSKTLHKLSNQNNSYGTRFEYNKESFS

Structure (SMILES)	z-score [1]	z-score [2]	z-score [3]	z-score [4]	z-score [5]	z-score [6]	z-score [7]	z-score [8]	z-score [9]	z-score [10]	z-score [11]	z-score [12]	z-score [13]	z-score [14]	z-score [15]	composite z-score [16]	z-score [17]	z-score [18]	z-score [19]	z-score [20]
CCOC(=O)C[C@H]1[C@H](OC(=O)c2ccc(-c3ccccc3)cc2)[C@@H](NC(=O)c2ccccc2)c2cc(OCCCO)ccc2N1C(=O)c1ccccc1	1.32 (inactive)	3.5	0.769	1.54	-0.159	1.11	-0.132	3.28	0.318 (inactive)	0.709	1.38	-0.325 (inactive)	0.643	-1.34 (inactive)	1.83 (inactive)	0.594 (inactive)	-1.37 (inactive)	1.76 (inactive)	1 (inactive)	0.815
COC(=O)[C@@]1(CCC(=O)OC(C)(C)C)COC(c2ccc(OCCCO)cc2)=N1	0.562 (inactive)	-2.25	0.196	1.52	-0.528	0.203	-0.0712	-0.407	-0.0189 (inactive)	0.614	0.396	0.307 (inactive)	0.863	-1.27 (inactive)	0.867 (inactive)	-0.402 (inactive)	-0.612 (inactive)	2.83 (inactive)	1.14 (inactive)	1.1
CCOC(=O)C[C@H]1[C@H](OC(=O)c2cc3ccccc3oc2=O)[C@@H](NC(=O)c2ccccc2)c2cc(OCCCO)ccc2N1C(=O)Cc1ccc(OC)cc1	0.106 (inactive)	0.874	-0.0571	2.5	-0.382	0.497	-1.86	1.66	0.965 (inactive)	-0.295	1.13	-0.53 (inactive)	-0.259	-1.99 (inactive)	0.757 (inactive)	-2.68 (inactive)	-0.859 (inactive)	3.23 (inactive)	1.78 (inactive)	0.625
COc1ccc([Si](C)(C)[C@H]2[C@H](CC(=O)N(CCO)Cc3ccccc3)O[C@@]3(C(=O)N(Cc4ccc(N5CCC5=O)cc4)c4ccccc43)[C@@H]2C)cc1	1.25 (inactive)	2.96	-0.0126	0.816	-0.861	-1.22	-3.56	0.197	1.44 (inactive)	-0.995	0.233	-1.1 (inactive)	0.0408	-0.344 (inactive)	-1.3 (inactive)	-0.983 (inactive)	1.73 (inactive)	1.61 (inactive)	1.46 (inactive)	-1.97
CC(C)C[C@@H]1NC(=O)[C@@H]2C[C@H](C(=O)NCCCCCNC(=O)CS)[C@H](c3cccc(OCCO)c3)N2C1=O	0.84 (inactive)	0.00283	0.221	1.28	-0.646	-1	0.134	0.236	0.321 (inactive)	0.14	0.072	0.621 (inactive)	0.474	-0.928 (inactive)	1.47 (inactive)	-0.168 (inactive)	-1.14 (inactive)	0.186 (inactive)	-0.115 (inactive)	0.673
COC(=O)C(CC#Cc1ccc2c(c1)[C@]1(C(=O)N2)[C@H](C(N)=O)[C@H]2C(=O)O[C@H](c3ccccc3)[C@H](c3ccccc3)N2[C@@H]1c1ccc(O)cc1)C(=O)OC	0.297 (inactive)	1.1	0.685	0.915	0.72	0.555	-1.42	-2.22	-0.2 (inactive)	-1.17	1.25	1.16 (inactive)	0.259	-1.26 (inactive)	1.52 (inactive)	-0.0538 (inactive)	0.208 (inactive)	0.105 (inactive)	0.572 (inactive)	1.27
C=CCN1C(=O)[C@@]2(O[C@@H](CCO)[C@H]([Si](C)(C)c3ccc(OC)cc3)[C@H]2C)c2cc(N(C=O)c3ccccc3)ccc21	0.638 (inactive)	-0.174	-3.16	0.412	-4.73	-2.68	-4.39	-2.22	1.53 (inactive)	-1.05	-2.14	-4.7 (inactive)	-6.2	-0.425 (inactive)	-8.88 (active)	-0.459 (inactive)	-0.592 (inactive)	2.62 (inactive)	1.81 (inactive)	-6.21
C=C(/C(=C/C[C@H](OC(C)=O)c1cccc(OCCO)c1)c1cc(C(=O)OC)ccc1OC)C(C)C	1.84 (inactive)	-1.06	1.75	0.911	0.454	-0.181	0.587	1.66	1.91 (inactive)	0.00485	0.343	3.57 (inactive)	1.97	-1.63 (inactive)	1.92 (inactive)	-0.569 (inactive)	-1.29 (inactive)	2.48 (inactive)	1.67 (inactive)	1.87
COC(=O)C1=CC(c2ccc(CO)cc2)=CC(C2CC2)N(C)C=C1C(=O)OC (stereo not given)	-0.0178 (inactive)	-1.69	0.981	1.31	0.295	1.07	-0.503	1.47	0.935 (inactive)	0.515	1.12	0.419 (inactive)	0.578	-2.82 (inactive)	0.833 (inactive)	-0.782 (inactive)	-3.29 (inactive)	0.983 (inactive)	1.28 (inactive)	0.842
C=C1C=C(Br)C2(OCCCO2)[C@H]2OC12 (stereo not given in full)	0.0158 (inactive)	0.705	-1.53	-0.191	0.817	0.174	-0.0566	0.533	-0.696 (inactive)	0.305	-0.443	-0.54 (inactive)	-0.92	-0.353 (inactive)	-2.94 (inactive)	-0.99 (inactive)	0.307 (inactive)	0.846 (inactive)	0.781 (inactive)	-0.846
CC(C)C(CO)N1C(=O)[C@@H]2C3C(=O)OCCC/C=C\[C@H]3OC23C=CCN(C(C)C)C(=O)[C@@H]13 (stereo not given in full)	0.527 (inactive)	1.56	0.136	0.492	-0.345	0.239	-0.0156	0.271	-0.0599 (inactive)	-0.524	1.05	0.735 (inactive)	0.997	-0.953 (inactive)	0.814 (inactive)	-0.848 (inactive)	-1.36 (inactive)	1.66 (inactive)	1.26 (inactive)	1.53
C/C=C/[C@@H](CCn1cc(CCO[Si](C(C)C)(C(C)C)C(C)C)nn1)[Si](C)(C)c1ccc(OC)cc1	0.0135 (inactive)	-0.497	1.74	0.925	0.359	-1.17	-1.21	3.71	1.12 (inactive)	0.236	2.03	7.86 (inactive)	4.46	-2.21 (inactive)	1.91 (inactive)	-1.14 (inactive)	-4 (inactive)	2.42 (inactive)	1.89 (inactive)	5.22
CO[C@H]1O[C@H](CO)[C@@H](OC(=O)CCc2ccccc2)[C@@H]2OC(=O)[C@H](Cc3ccccc3)C/C=C/C[C@@H](Cc3ccccc3)C(=O)O[C@@H]12	1.26 (inactive)	0.751	1.38	0.234	0.62	-0.0096	0.212	0.443	0.886 (inactive)	0.12	0.119	1.43 (inactive)	1.02	-2.53 (inactive)	0.832 (inactive)	-15.6 (active)	-0.103 (inactive)	1.19 (inactive)	0.754 (inactive)	0.884
C=CCN1C(=O)[C@@]2(O[C@@H](CCn3cc(CCO)nn3)[C@H]([Si](C)(C)c3ccc(OC)cc3)[C@H]2C)c2cc(N3C(=O)c4cccc5cccc3c45)ccc21	1.11 (inactive)	-0.148	-4.11	0.0493	-4.79	-2.73	-4.46	-2.84	1.32 (inactive)	-1.15	-2.09	-5.51 (inactive)	-6.41	-1.2 (inactive)	-9.06 (active)	-0.0753 (inactive)	1.19 (inactive)	2.37 (inactive)	2.05 (inactive)	-6.23
C=CCN1C(=O)[C@@]2(O[C@@H](CCO)[C@H]([Si](C)(C)c3ccc(OC)cc3)[C@H]2C)c2cc(N3C(=O)c4cccc5cccc3c45)ccc21	0.606 (inactive)	1.25	-3.04	-1.3	-4.72	-2.92	-4.4	-2.34	2.26 (inactive)	-1.01	-2.09	-4.58 (inactive)	-6.14	0.275 (inactive)	-8.59 (active)	0.901 (inactive)	5.51 (inactive)	2.57 (inactive)	2.05 (inactive)	-6.03
CC(C)C[C@@H]1NC(=O)[C@@]23C(=O)N[C@@H](Cc4ccccc4)C2[C@H](C)[C@@]2(C)O[C@H]2C3/C=C/C/C=C\CNC(=O)[C@H](Cc2ccccc2)NC1=O (stereo not given in full)	0.692 (inactive)	-3.15	0.823	1.14	0.331	0.0263	-0.928	1.42	0.868 (inactive)	-0.0886	0.851	0.703 (inactive)	0.182	-2.28 (inactive)	-0.295 (inactive)	0.113 (inactive)	-0.748 (inactive)	2.7 (inactive)	1.22 (inactive)	0.468
